Laboratory results published in PubChem BioAssay (Tox21).
Results filed as inconclusive are left out. Entries that show only a call come without a potency. Some compounds were tested as several samples or in several runs, with calls that do not always agree. Active and inactive are the calls of the source. Calls follow the shape of the dose curve; as a rule, active = well fitted activation curve with a large enough effect in the repeat runs; inconclusive = weak or mixed curves; inactive = flat fitted curve, though single readings scatter.

Assay: A CellTox Green Cytotoxicity Assay to monitor cytotoxicity in HEK293 cells - 8 hour (AID 1224884); also: nearly all actives have a fitted effect of over 35% in size
Conditions: CellTox Green fluorescence; series mostly up to 76.8 µM
From the text: National Center for Advancing Translational Sciences [NCATS]
NIH Chemical Genomics Center [NCGC]
U.S. Environmental Protection Agency [EPA]
National Institutes of Environmental Health Sciences [NIEHS]
National Toxicology Program [NTP]
Cell-based models are critical for drug discovery. Determining the natural cytotoxic effects resulting from test compounds is an essential research activity. A CellTox Green Cytotoxicity Assay to monitor cytotoxicity in real time of continues cell culture during 40 hours of the compound treatment was used to screen Tox21 10K library compounds in Hek293 cells. CellTox Green Cytotoxicity Assay is a nonlytic, homogeneous, biofluorescent method to measure cytotoxicity in cell culture after experimental manipulation. The assay system uses a proprietary asymmetric cyanine dye that is excluded from viable cells but preferentially stains the dead cell's DNA. […] Viable cells produce no appreciable increases in fluorescence. Therefore, the fluorescence signal produced by the binding interaction with dead cell DNA is proportional to cytotoxicity.
The mixture of Hek293 cell suspension and reagents were dispensed at 600cells/6 ul/well in 1536-well tissue culture treated black solid bottom plates using a Multidrop dispenser. After the assay plates were incubated at a 37 C/5% CO2 incubator for 5 hours, 23 nL of compounds dissolved in DMSO, positive and negative controls was transferred to the assay plate by a pintool work station. The plates were incubated at 37 C for 40 hours. The fluorescence intensity were measured at 0h, 8h, 16h, 24h, 32h and 40h time points using ViewLux plate reader during compound treatment.
Potency is read from the fitted curve at half-maximal effect.

| Compound | Potency |
| --- | --- |
| N#CSCc1ccccc1 | inactive |
| S=C=NCCc1ccccc1 | inactive |
| CCN1CCC2(CC1)COc1cc3c(cc12)N(C(=O)c1ccc(-c2ccc(-c4nnc(C)o4)cc2C)cc1)CC3 | 50.7 µM (active) |
| CC1(C)C(C=C(Cl)Cl)C1C(=O)OC(C#N)c1ccc(F)c(Oc2ccccc2)c1 (stereo not given) | inactive |
| Cc1cc2c3c(c1)C(c1ccccc1)=N[C@@H](NC(=O)c1ccncc1)C(=O)N3CC2 | inactive |
| O=[N+]([O-])[O-].[Tl+] | inactive |
| Cc1cc(C2CC2)nc(Nc2ccccc2)n1 | inactive |
| CCOP(=S)(OCC)SC(CCl)N1C(=O)c2ccccc2C1=O (stereo not given) | inactive |
| Clc1ccc(C(c2ccc(Cl)cc2)C(Cl)Cl)cc1 | inactive |
| CC(C)c1c(CN(C)C(C)Cc2ccccc2)n(C)n(-c2ccccc2)c1=O (stereo not given) | inactive |
| CC1(C)[C@H](/C=C2\CCSC2=O)[C@@H]1C(=O)OCc1coc(Cc2ccccc2)c1 | inactive |
| CC(C)=CCN1CC[C@@]2(C)c3cc(O)ccc3C[C@@H]1[C@@H]2C | inactive |
| CCC1(CC)C(=O)N=C(O)NC1=O | inactive |
| CNC(=O)/C=C(\C)OP(=O)(OC)OC | inactive |
| CC1CN1 (stereo not given) | inactive |
| [Cl-].[Cl-].[Cl-].[Yb+3] | inactive |
| [Cl][Hg][c]1ccccc1 | inactive |
| CC(=O)[O-].CC(=O)[O-].CC(=O)[O-].[Cr+3] | inactive |
| N#Cc1ccc(N(CC(N)=O)CC(F)(F)F)cc1C(F)(F)F | inactive |
| CCC(C)Br (stereo not given) | inactive |

| Compound | Potency |
| --- | --- |
| C#CCC1=C(C)C(OC(=O)C2C(C=C(C)C)C2(C)C)CC1=O (stereo not given) | inactive |
| CCC(C)Nc1c([N+](=O)[O-])cc(C(C)(C)C)cc1[N+](=O)[O-] (stereo not given) | inactive |
| O=NN(CCO)CCO | inactive |
| CC(C)[C@@H](Nc1ccc(C(F)(F)F)cc1Cl)C(=O)OC(C#N)c1cccc(Oc2ccccc2)c1 (stereo not given in full) | inactive |
| CC(=O)[O-].CC(=O)[O-].[Co+2] | inactive |
| CC(=O)O.CC(=O)O.CC(=O)O.CC(=O)O.CC(=O)O.CC(=O)O.CC(=O)O.O.O.[Cr].[Cr].[Cr] | inactive |
| CCOP(=S)(OCC)Oc1cc(C)nc(N(CC)CC)n1 | inactive |
| CCCC[N+]1(C)CCCC1 (tested in a mixture with another compound) | inactive |
| COc1ccc(Cc2nccc3cc(OC)c(OC)cc23)cc1OC | inactive |
| O=C(O)[C@H](O)[C@@H](O)C(=O)O | inactive |
| CCC[CH2][Sn]([CH2]CCC)([CH2]CCC)[O][Sn]([CH2]CCC)([CH2]CCC)[CH2]CCC | 2.14 µM (active) |
| CCNc1nc(NC(C)C(C)C)nc(SC)n1 (stereo not given) | inactive |
| CCCCON=O | inactive |
| Fc1ccc(C(OCCN2CCN(CCCc3ccccc3)CC2)c2ccc(F)cc2)cc1 | 21.3 µM (active) |
| CCCCC/C=C\C/C=C\C/C=C\C/C=C\CCCC(=O)NCC(=O)O | inactive |
| Clc1ccc(C(Cl)(Cl)Cl)cc1Cl | 42.7 µM (active) |
| Brc1ccc(Oc2ccc(Br)cc2Br)c(Br)c1 | inactive |
| CN(C)C(=S)SSC(=S)N(C)C | 49 µM (active) and inactive |
| CSC(=O)c1c(C(F)F)nc(C(F)(F)F)c(C(=O)SC)c1CC(C)C | inactive |
| CC#C[C@]1(O)CC[C@H]2[C@@H]3C[C@H](C)C4=CC(=O)CC[C@]4(C)[C@H]3CC[C@@]21C | inactive |
